Molecules are shown by their SMILES. Values joined by “and” are separate entries in the source; they are usually repeats but may differ in a detail not shown here. Equal entries are not always repeated.

Holding throughout (type): functional
The subject of test [1] is Plasmodium falciparum. In words: GSK_TCMDC: Inhibition of Plasmodium falciparum 3D7 in whole red blood cells, using parasite LDH activity as an index of growth. Test compounds present at 2uM.
Test [2] concerns Plasmodium falciparum. In words: GSK_TCMDC: Inhibition of Plasmodium falciparum Dd2 in whole red blood cells, using parasite LDH activity as an index of growth. Test compounds present at 2uM.
The next test deals with HepG2. In words: GSK_TCMDC: Percent inhibition of human HepG2 cell line. Test compounds present at 10uM.

On to `CC(C)n1ncc2c(C(=O)Nc3ccc(C#N)c(Cl)c3)cc(C3CC3)nc21`, for which the Inhibition turned out to be 93% in the test on Plasmodium falciparum [1], 15% in the test with Plasmodium falciparum [2] and 20% in the test on HepG2.
The matching figures for `CNC(=O)c1ccc2[nH]cc(C3CCN(CC4CCN(C(=O)/C=C/c5ccc(Cl)c(Cl)c5)CC4)CC3)c2c1`: 100%, 88% and 3%.
Take `CC(=O)N(Cc1ccc(-c2ccc(CNCCc3ccccc3)cc2)cc1)C1CCN(Cc2ccccc2)CC1.O=C(O)C(F)(F)F`: the Inhibition with Plasmodium falciparum [1] stood at 95%; in the test with Plasmodium falciparum [2], 15%; in the test with HepG2, 45%.
The like results for `Cc1cc(NC(=O)[C@H](CC(C)C)Nc2ccc(C#N)c3ccccc23)ccc1F.O=C(O)C(F)(F)F` were, in that order, 95%, 88% and 35%.
The matching figures for `CCCN(CCC)CCOC(=O)C(OCC)(c1ccccc1)c1ccccc1`: 97%, 0% and 0%.
As for `CCCCCSc1cc(O)c(C(CNC)C(C)C)cc1OC.O=C(O)/C=C\C(=O)O` (centres undefined), the results for the Inhibition in the test with Plasmodium falciparum [1], in the test with Plasmodium falciparum [2] and in the test on HepG2 were 100%, 99% and 5%, respectively.
The matching figures for `Br.Cc1ccccc1C1=CCN(CCCN2c3ccccc3Sc3ccc(Cl)cc32)CC1`: 90%, 30% and 14%.
`O=C(/C=C/c1ccc(Cl)c(Cl)c1)NCc1ccc(CN2CCC(c3c[nH]c4ccccc34)CC2)cc1`: the Inhibition with Plasmodium falciparum [1] was 100%; with Plasmodium falciparum [2] it was 86%; in the test with HepG2, 59%.
The matching figures for `Cc1cc(C2CCCCN2C)ccc1-c1ccc(C(=O)N2CCc3cc4c(cc32)C2(CCN(C)CC2)CO4)cc1.Cl` (centres undefined): 95%, 94% and 37%.
The matching figures for `COC(=O)/C=C/c1ccc(CC(C)NCC(O)c2cccc(Cl)c2)cc1` (centres undefined): 99%, 73% and 2%.
The like results for `COC(=O)c1ccc(CC(C)NCC(O)c2cccc(C(F)(F)F)c2)c(Cl)c1` (centres undefined) were, in that order, 99%, 98% and 0%.
As for `COc1cc(NC(=O)c2nn(CCCN3CCC4(CC3)C(=O)NCN4c3ccccc3)cc2-c2ccc(Cl)c(Cl)c2)cc(OC)c1OC`, the values for the Inhibition with Plasmodium falciparum [1], in the test on Plasmodium falciparum [2] and with HepG2 were 97%, 75% and 0%, respectively.
For `CCCCCCc1cc(O)c2c3c(c(=O)oc2c1)CCN(C)C3`, the Inhibition in the test on Plasmodium falciparum [1] stood at 99%; in the test on Plasmodium falciparum [2], 66%; in the test with HepG2, 0%.
The matching figures for `COC(=O)c1ccc(C[C@@H](C)NC[C@H](O)c2cccc(C(F)(F)F)c2)cc1.Cl`: 97%, 93% and 1%.
On to `FC(F)(F)c1ccc(NC(=S)NC2CCC(CN3CCC(c4c[nH]c5ccccc45)CC3)CC2)cc1` (centres undefined), for which the Inhibition in the test with Plasmodium falciparum [1] was 100%; in the test with Plasmodium falciparum [2] it was 100% and 99%; in the test with HepG2, 65% and 92%.
As for `COc1ccccc1CC(C)NCC(O)c1cccc(Cl)c1` (centres undefined), the values for the Inhibition with Plasmodium falciparum [1], with Plasmodium falciparum [2] and with HepG2 were 97%, 98% and 13%, respectively.
For `COc1cc(CN2CCN(c3ccnc(N(C)C4CCN(C)CC4)n3)CC2)cc(Cl)c1O`, the Inhibition is reported as 94% with Plasmodium falciparum [1], 63% in the test with Plasmodium falciparum [2] and 11% in the test on HepG2.
The matching figures for `CN1CC=C(c2c[nH]c3ccc(Br)cc23)CC1`: 88%, 80% and 0%.
The matching figures for `CC[C@H]1CN2CC[C@H]1C[C@@H]2[C@@H](OC(=O)c1ccc(Cl)cc1)c1ccnc2ccc(OC)cc12`: 89%, 0% and 0%.
The like results for `COC(=O)c1ccc(CC(C)NCC(O)c2cccc(C(F)(F)F)c2)cc1F.Cl` (centres undefined) were, in that order, 82%, 47% and 1%.
For the molecule `C/C=C1/CN2CC[C@H]1C[C@H]2[C@H](O)c1ccnc2ccc(O)cc12`, the Inhibition in the test with Plasmodium falciparum [1] stood at 99%; in the test on Plasmodium falciparum [2], 11%; in the test on HepG2, 0%.
The like results for `CC(Cc1ccc(NC(=O)CCNCc2ccccc2)cc1)NCCc1cccc(Cl)c1` (centres undefined) were, in that order, 100%, 100% and 100%.
The like results for `O=C(/C=C/c1cc(C(F)(F)F)ccc1F)N1CCC(CN2CCC(c3c[nH]c4ccccc34)CC2)CC1` were, in that order, 96%, 14% and 22%.
The like results for `CN(C)c1cccc(CCNCCc2c[nH]c3ccc(Cl)cc23)c1.O=C(O)C(=O)O` were, in that order, 94%, 75% and 19%.
Take `CCCCNC(c1ccc(Cl)cc1)C(O)c1ccc(Cl)cc1.Cl` (centres undefined): the Inhibition amounted to 99% in the test with Plasmodium falciparum [1], 98% with Plasmodium falciparum [2] and 13% with HepG2.
The matching figures for `COc1cc(C(=O)NC2CCC(CN3CCC(c4c[nH]c5ccccc45)CC3)CC2)cc(Cl)n1` (centres undefined): 99%, 45% and 33%.
The like results for `CN(c1cc(NC(=O)c2cccs2)ccn1)C1CCN(Cc2ccccc2)CC1.O=C(O)C(F)(F)F` were, in that order, 92%, 87% and 0%.
Regarding `COC(=O)c1sccc1NC(=S)NC1CCC(CN2CCC(c3c[nH]c4ccccc34)CC2)CC1` (centres undefined), the Inhibition is 97% and 100% in the test with Plasmodium falciparum [1]; 49% and 54% with Plasmodium falciparum [2]; 34% and 25% with HepG2.

Values taken from ChEMBL document CHEMBL1157539, “Thousands of chemical starting points for antimalarial lead identification” (Nature, 2010).
